Tests used:
Experiment in all cases: relative growth (AUC of 72 h growth curve relative to DMSO control, dAUC) (ratio); higher = more growth (less inhibition), active = hit call of the paper
Details in all cases: 20 µM;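 active = growth AUC significantly below the DMSO wells by Dunnett test; inactive = the rest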
[1] = test system: Prolinoborus 1 (Prolinoborus fasciculus)
Summary of the method: (§1)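 For relative growth (dAUC), the spline-integrated area under the growth curve was divided by the mean of the DMSO controls. Results were averaged over three biological replicates. Each replicate used a 1:100 dilution, into 96-well plates holding each chemical at 20 µM (1% DMSO), of isolates from Icelandic stream sediments and Silwood Park soil or whole sediment communities that had been grown to carrying capacity in Luria–Bertani medium. Plates were shaken briefly before each hourly A600 reading over 72 h.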

[2] = test system: Pseudomonas 1 (Pseudomonas baetica)
Summary of the method: as §1

[3] = test system: Pseudomonas 2 (Pseudomonas vancouverensis)
Summary of the method: as §1

[4] = test system: Pseudomonas 3 (Pseudomonas mandelii)
Summary of the method: as §1

[5] = test system: Pseudomonas 4 (Pseudomonas peli)
Summary of the method: as §1

[6] = test system: Pseudomonas 5 (Pseudomonas baetica)
Summary of the method: as §1

[7] = test system: Pseudomonas 6 (Pseudomonas sp.)
Summary of the method: as §1

[8] = test system: Rhizobium 1 (Rhizobium herbae)
Summary of the method: as §1

[9] = test system: Serratia 1 (Serratia sp. 2015-2462-01)
Summary of the method: as §1

[10] = test system: Sphingomonas 2 (Sphingomonas sp.)
Summary of the method: as §1

Measured: relative growth

OC(Cc1ccccc1Cl)(Cn1nc[nH]c1=S)C1(Cl)CC1 (stereo not given)
inactive: [1] 1.02 | [2] 1.02 | [3] 0.995 | [4] 1.01 | [5] 1 | [6] 0.995 | [7] 0.982 | [8] 1.07 | [9] 1.05 | [10] 0.981

CCC(CC)Nc1c([N+](=O)[O-])cc(C)c(C)c1[N+](=O)[O-]
inactive: [1] 0.939 | [2] 1.13 | [3] 0.981 | [4] 1.03 | [5] 0.949 | [6] 1.05 | [7] 1.04 | [8] 0.957 | [9] 0.929 | [10] 0.998

CS(=O)(=O)NC(=O)c1cc(Oc2ccc(C(F)(F)F)cc2Cl)ccc1[N+](=O)[O-]
inactive: [1] 1.01 | [2] 1.01 | [3] 1 | [4] 1 | [5] 0.996 | [6] 1.04 | [7] 1.07 | [8] 0.917 | [9] 1.02 | [10] 1.02

O=[N+]([O-])c1cc(C(F)(F)F)c(Cl)c([N+](=O)[O-])c1Nc1ncc(C(F)(F)F)cc1Cl
inactive: [2] 0.775
active: [1] 0.66 | [3] 0.795 | [4] 0.00358 | [5] 0.498 | [6] 0.595 | [7] 0.258 | [8] 0.109 | [9] 0.004 | [10] 0.0215

CC(C)(C)C(O)(CCc1ccc(Cl)cc1)Cn1cncn1 (stereo not given)
inactive: [1] 0.931 | [2] 1.15 | [3] 0.962 | [4] 1.03 | [5] 0.94 | [6] 0.979 | [7] 1.05 | [8] 0.918 | [9] 0.943 | [10] 1.06

CC(C)NC(=O)N1CC(=O)N(c2cc(Cl)cc(Cl)c2)C1=O
inactive: [1] 0.949 | [2] 0.913 | [3] 0.94 | [4] 0.906 | [5] 0.923 | [6] 0.954 | [7] 0.864 | [8] 1.03 | [9] 0.982 | [10] 0.971

OC(Cn1cncn1)(c1ccc(F)cc1)c1ccccc1F (stereo not given)
inactive: [1] 0.985 | [2] 0.993 | [3] 0.999 | [4] 1.03 | [5] 1.02 | [6] 1 | [7] 0.961 | [8] 0.971 | [9] 0.991 | [10] 1.03

CN1COCN(Cc2cnc(Cl)s2)/C1=N\[N+](=O)[O-]
inactive: [1] 0.974 | [2] 0.927 | [3] 1.03 | [4] 1.05 | [5] 0.996 | [6] 1.04 | [7] 1.1 | [8] 1.01 | [9] 0.99 | [10] 1.05

COCc1cnc(C2=NC(C)(C(C)C)C(=O)N2)c(C(=O)O)c1 (stereo not given)
inactive: [1] 1.08 | [2] 0.958 | [3] 0.98 | [4] 0.992 | [5] 0.974 | [6] 0.972 | [7] 1.01 | [8] 0.972 | [9] 1.03 | [10] 0.982

CCc1cccc(C)c1N(C(=O)CCl)[C@@H](C)COC
inactive: [1] 1.01 | [2] 1.09 | [3] 0.996 | [4] 1 | [5] 0.993 | [6] 1.03 | [7] 1.13 | [8] 0.952 | [9] 0.985 | [10] 0.791

CNC(=O)Oc1cccc(/N=C/N(C)C)c1
inactive: [1] 0.966 | [2] 1.04 | [3] 0.989 | [4] 1.1 | [5] 0.942 | [6] 1.07 | [7] 1.17 | [8] 0.99 | [9] 0.97 | [10] 1.05

CNC(=O)/C=C(\C)OP(=O)(OC)OC
inactive: [1] 0.971 | [2] 1.05 | [3] 0.988 | [4] 1.03 | [5] 0.964 | [6] 0.96 | [7] 0.989 | [8] 1.09 | [9] 0.937 | [10] 0.926

CCN(CC)c1nc(C)cc(OP(=S)(OC)OC)n1
inactive: [1] 1.01 | [2] 1 | [3] 1 | [4] 1 | [5] 0.979 | [6] 0.988 | [7] 1.03 | [8] 1.05 | [9] 0.994 | [10] 0.839

Clc1ccc(C(c2ccc(Cl)cc2)C(Cl)(Cl)Cl)cc1
inactive: [1] 1.08 | [2] 1.07 | [3] 0.992 | [4] 1.02 | [5] 0.985 | [6] 1.05 | [7] 1.16 | [8] 1.07 | [9] 1.05
active: [10] 0.0545

COC(=O)N(OC)c1ccccc1COc1ccn(-c2ccc(Cl)cc2)n1
inactive: [1] 1.01 | [2] 1.13 | [3] 1.04 | [4] 1.03 | [5] 1 | [6] 1.02 | [7] 1.15 | [8] 0.863 | [9] 0.984 | [10] 1.05

COP(=S)(OC)Oc1nc(Cl)c(Cl)cc1Cl
inactive: [1] 1.04 | [2] 1.06 | [3] 1.08 | [4] 1.09 | [5] 1.03 | [6] 1.06 | [7] 1.12 | [8] 0.8 | [9] 0.998 | [10] 1.06

O=C(Nc1ccc(F)cc1F)c1cccnc1Oc1cccc(C(F)(F)F)c1
inactive: [1] 1.03 | [2] 1.09 | [3] 1.01 | [4] 1.05 | [5] 1.01 | [6] 1.06 | [7] 1.13 | [8] 0.66 | [9] 1.02 | [10] 1.16

CC(C)N(C(=O)COc1nnc(C(F)(F)F)s1)c1ccc(F)cc1
inactive: [1] 0.963 | [2] 1.07 | [3] 1.03 | [4] 1.07 | [5] 0.983 | [6] 1.01 | [7] 1.1 | [8] 1.02 | [9] 0.984 | [10] 1.09

CCC(C)(C)C(=O)OC1=C(c2ccc(Cl)cc2Cl)C(=O)OC12CCCCC2
inactive: [1] 0.952 | [2] 1.07 | [3] 0.983 | [4] 1.04 | [5] 1 | [6] 1.02 | [7] 1.06 | [8] 0.97 | [9] 0.978 | [10] 1

O=C1C=C(N(Cc2ccc(Cl)nc2)CC(F)F)CO1
inactive: [1] 0.95 | [2] 1.15 | [3] 0.993 | [4] 1.06 | [5] 0.993 | [6] 0.988 | [7] 1.06 | [8] 0.978 | [9] 0.962 | [10] 0.914

CC1(C)C(C(=O)OC(C#N)c2cccc(Oc3ccccc3)c2)C1(C)C (stereo not given)
inactive: [1] 0.893 | [2] 1.08 | [3] 1 | [4] 1.04 | [5] 0.948 | [6] 1.01 | [7] 1.01 | [8] 1.05 | [9] 1 | [10] 0.98

CCc1cc(C)cc(CC)c1-c1c(OC(=O)C(C)(C)C)n2n(c1=O)CCOCC2
inactive: [1] 0.926 | [2] 1.1 | [3] 0.992 | [4] 1.01 | [5] 0.953 | [6] 0.951 | [7] 1.02 | [8] 0.907 | [9] 0.972 | [10] 1.06

Fc1ccc(Oc2ccnc3cc(Cl)cc(Cl)c23)cc1
inactive: [1] 1.03 | [2] 1.07 | [3] 1.02 | [4] 1.06 | [5] 1.07 | [6] 1.01 | [7] 1.06 | [8] 0.992 | [9] 1.01 | [10] 0.975

N#Cc1c[nH]cc1-c1cccc2c1OC(F)(F)O2
inactive: [1] 0.978 | [2] 0.952 | [3] 1 | [4] 1.03 | [5] 0.945 | [6] 0.971 | [7] 1.04 | [8] 0.932 | [9] 0.942 | [10] 0.957

CNC(=O)ON=C(C)SC
inactive: [1] 0.938 | [2] 0.876 | [3] 0.956 | [4] 0.999 | [5] 0.946 | [6] 1.02 | [7] 0.936 | [8] 1.06 | [9] 0.936 | [10] 0.978

Cc1cc(C(C#N)c2ccc(Cl)cc2)c(Cl)cc1NC(=O)c1cc(I)cc(I)c1O (stereo not given)
active: [1] 0.673 | [3] 0.757 | [4] 0.822 | [6] 0.844 | [9] 0.825 | [10] 0.0325
inactive: [2] 0.846 | [5] 0.883 | [7] 0.857 | [8] 0.478

N#Cc1c(Cl)c(Cl)c(Cl)c(C#N)c1Cl
inactive: [1] 1.04 | [2] 0.975 | [3] 0.972 | [4] 0.967 | [5] 1 | [6] 1.01 | [7] 1.1 | [9] 0.92
active: [8] 0.17 | [10] 0.0279

Oc1ccccc1-c1ccccc1
inactive: [1] 0.977 | [2] 1.03 | [3] 0.98 | [4] 1.01 | [5] 0.935 | [6] 1.05 | [7] 1.14 | [8] 0.989 | [9] 0.959 | [10] 0.969

CCOc1cc(Oc2ccc(C(F)(F)F)cc2Cl)ccc1[N+](=O)[O-]
inactive: [1] 0.938 | [2] 1.08 | [3] 0.992 | [4] 1.05 | [5] 0.939 | [6] 1.01 | [7] 1.12 | [8] 0.994 | [9] 0.952 | [10] 1.2

From the supplement of paper PMC12067926
